Our source for the growth inhibition values is PubChem BioAssay (NCI).

Assay [1] in a line: NCI Yeast Anticancer Drug Screen. Data for the rad50 strain (AID 155).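 Also: 0% = growth of vehicle-only cultures of the same strain.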 Conditions: S. cerevisiae rad50 strain growth inhibition, stronger effect = higher value. The procedure, abridged: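 DNA repair mutant yeast, compound exposure, growth read-out; inhibition is taken relative to vehicle.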
The nature of assay [2]: NCI Yeast Anticancer Drug Screen. Data for the mec2-1 strain (AID 157). Conditions: S. cerevisiae mec2-1 strain, stronger effect = higher value. The procedure, abridged: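 Readout is yeast growth inhibition, normalised to vehicle-treated controls, in the mec2-1 strain exposed to compound.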
The nature of assay [3]: NCI Yeast Anticancer Drug Screen. Data for the sgs1 mgt1 strain (AID 161).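 Also: 0% = growth of cultures given vehicle only.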 As to conditions: S. cerevisiae sgs1 mgt1 strain, stronger effect = higher value. The procedure, abridged: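 This yeast growth screen uses a strain with defined DNA-repair lesions; compound-treated growth is compared with vehicle-treated growth.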
The nature of assay [4]: NCI Yeast Anticancer Drug Screen. Data for the cln2 rad14 strain (AID 165).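 Also: 0% = growth equal to vehicle treated cultures.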 Conditions: S. cerevisiae cln2 rad14 strain, stronger effect = higher value. The procedure, abridged: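 Relative to vehicle controls, growth inhibition of compound-treated cln2 rad14 yeast was recorded.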
The nature of assay [5]: NCI Yeast Anticancer Drug Screen. Data for the bub3 strain (AID 167). Conditions: S. cerevisiae bub3 mutant strain, stronger effect = higher value. The method in brief:
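In this screen, a yeast mutant lacking normal mitotic checkpoint function is challenged with compound. Relative growth versus vehicle gives the inhibition value.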

Assay [6] is described as follows: NCI Yeast Anticancer Drug Screen. Data for the mlh1 rad18 strain (AID 175). As to conditions: S. cerevisiae mlh1 rad18 strain growth inhibition, stronger effect = higher value. The method in brief:
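Test agents were incubated with a yeast strain of defined genotype (DNA damage repair defect). Inhibition of growth was derived by comparison with vehicle-exposed cultures.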

[7] abbreviates: at 5.0 µM (retest, dose inferred, filed as 0.5).
Where [8] appears, read: at 50.0 µM (retest, dose inferred, filed as 5.0).

This is part of a sample that, as a whole, favours compounds with a hit. Of some 79,000 tested, about 15% had one in any assay. Unmarked numbers belong to inactive results. Active and inactive are the calls of the source. Rule as the data show it: active = growth inhibition above about 70%; inactive = the rest.

As to `O=C(Nc1cc(Cl)cc(Cl)c1)OCCCl`, the growth inhibition in assay [1] (setting [7]) was 53%; in assay [1] (setting [8]), 87% (active); in assay [1] (at 50.0 µM), 90.8% (active); in assay [2] (setting [7]) it was 32%; in assay [2] (setting [8]) it was 77% (active); in assay [2] (at 50.0 µM) it was 93% (active). Also, the growth inhibition is 36% in assay [3] (setting [7]); 84% (active) in assay [3] (setting [8]); 93.8% (active) in assay [3] (at 50.0 µM); 24% in assay [4] (setting [7]); 63% in assay [4] (setting [8]); 92% (active) in assay [4] (at 50.0 µM). Further, the growth inhibition in assay [5] (setting [7]) is 41%; in assay [5] (setting [8]), 88% (active); in assay [5] (at 50.0 µM) it was 92.6% (active); in assay [6] (setting [7]) it was 53%; in assay [6] (setting [8]), 93% (active); in assay [6] (at 50.0 µM), 92.5% (active).
As for `CC(=O)O/C=C\COC(C)=O`, the growth inhibition in assay [1] (setting [7]) was 4%; in assay [1] (setting [8]), 4%; in assay [1] (at 50.0 µM), 79.8% (active); in assay [2] (setting [7]), 2%; in assay [2] (setting [8]), -2%; in assay [2] (at 50.0 µM), 47.8%. The growth inhibition in assay [3] (setting [7]) was 3%; in assay [3] (setting [8]), 2%; in assay [3] (at 50.0 µM), 42.5%; in assay [4] (setting [7]) it was 3%; in assay [4] (setting [8]), -2%; in assay [4] (at 50.0 µM), 33.5%. The growth inhibition in assay [5] (setting [7]) was 6%; in assay [5] (setting [8]) it was 1%; in assay [5] (at 50.0 µM), 86.3% (active); in assay [6] (setting [7]), 2%; in assay [6] (setting [8]) it was 6%; in assay [6] (at 50.0 µM) it was 39.3%.
In the case of `Oc1c(Cl)cc(Br)cc1Cl`, the growth inhibition is 44% in assay [1] (setting [7]); 95% (active) in assay [1] (setting [8]); 84.7% (active) in assay [1] (at 50.0 µM); 19% in assay [2] (setting [7]); 99% (active) in assay [2] (setting [8]); 92.9% (active) in assay [2] (at 50.0 µM). Also, the growth inhibition in assay [3] (setting [7]) is 11%; in assay [3] (setting [8]), 93% (active); in assay [3] (at 50.0 µM), 96.5% (active); in assay [4] (setting [7]), 3%; in assay [4] (setting [8]), 99% (active); in assay [4] (at 50.0 µM) it was 78.5% (active). Besides, the growth inhibition in assay [5] (setting [7]) is 13%; in assay [5] (setting [8]), 99% (active); in assay [5] (at 50.0 µM) it was 89.3% (active); in assay [6] (setting [7]), 12%; in assay [6] (setting [8]) it was 97% (active); in assay [6] (at 50.0 µM) it was 91.8% (active).
Take `CCOC(=O)c1cc2c(nc1N)/C(=C/c1ccccc1)CCCC2`: the growth inhibition was 39% in assay [1] (setting [7]); 95% (active) in assay [1] (setting [8]); -24.4% in assay [1] (at 50.0 µM); 31% in assay [2] (setting [7]); 96% (active) in assay [2] (setting [8]); -34.6% in assay [2] (at 50.0 µM). Also, the growth inhibition in assay [3] (setting [7]) was 34%; in assay [3] (setting [8]) it was 96% (active); in assay [3] (at 50.0 µM), -29.2%; in assay [4] (setting [7]) it was 19%; in assay [4] (setting [8]) it was 80% (active); in assay [4] (at 50.0 µM) it was -15.4%. In addition, the growth inhibition in assay [5] (setting [7]) is 42%; in assay [5] (setting [8]) it was 97% (active); in assay [5] (at 50.0 µM), -11.4%; in assay [6] (setting [7]) it was 37%; in assay [6] (setting [8]), 95% (active); in assay [6] (at 50.0 µM) it was -21.1%.
Turning to `Cc1ccc(S(=O)(=O)NC(=O)CC2CCCCC2)cc1`, the growth inhibition in assay [1] (setting [7]) was 14%; in assay [1] (setting [8]), 89% (active); in assay [1] (at 50.0 µM), 91.2% (active); in assay [2] (setting [7]), 9%; in assay [2] (setting [8]), 93% (active); in assay [2] (at 50.0 µM), 76.5% (active). The growth inhibition is -9% in assay [3] (setting [7]); 94% (active) in assay [3] (setting [8]); 79.1% (active) in assay [3] (at 50.0 µM); -4% in assay [4] (setting [7]); 91% (active) in assay [4] (setting [8]); 76.7% (active) in assay [4] (at 50.0 µM). For the same molecule, the growth inhibition was 17% in assay [5] (setting [7]); 94% (active) in assay [5] (setting [8]); 79% (active) in assay [5] (at 50.0 µM); 22% in assay [6] (setting [7]); 96% (active) in assay [6] (setting [8]); 91.5% (active) in assay [6] (at 50.0 µM).
Take `O=[N+]([O-])c1ccc(NCc2ccccc2)c([N+](=O)[O-])c1`: the growth inhibition in assay [1] (setting [7]) is -8%; in assay [1] (setting [8]) it was 69%; in assay [1] (at 50.0 µM), 14.6%; in assay [2] (setting [7]), -16%; in assay [2] (setting [8]), 55%; in assay [2] (at 50.0 µM), 31.1%. The growth inhibition was 4% in assay [3] (setting [7]); 72% (active) in assay [3] (setting [8]); 60.6% in assay [3] (at 50.0 µM); -10% in assay [4] (setting [7]); 62% in assay [4] (setting [8]); -166% in assay [4] (at 50.0 µM). Moreover, the growth inhibition is 19% in assay [5] (setting [7]); 86% (active) in assay [5] (setting [8]); 72.7% (active) in assay [5] (at 50.0 µM); -2% in assay [6] (setting [7]); 80% (active) in assay [6] (setting [8]); 68% in assay [6] (at 50.0 µM).
With `O=C1Nc2ccccc2NC(=O)C(=C(c2ccccc2)c2ccccc2)C1=C(c1ccccc1)c1ccccc1`, the growth inhibition was 95% (active) in assay [1] (setting [7]); 96% (active) in assay [1] (setting [8]); 46.9% in assay [1] (at 50.0 µM); 94% (active) in assay [2] (setting [7]); 97% (active) in assay [2] (setting [8]); 97.8% (active) in assay [2] (at 50.0 µM). The growth inhibition in assay [3] (setting [7]) is 96% (active); in assay [3] (setting [8]) it was 98% (active); in assay [3] (at 50.0 µM) it was 53.1%; in assay [4] (setting [7]), 92% (active); in assay [4] (setting [8]), 96% (active); in assay [4] (at 50.0 µM), 97.5% (active). Moreover, the growth inhibition was 95% (active) in assay [5] (setting [7]); 97% (active) in assay [5] (setting [8]); 98% (active) in assay [5] (at 50.0 µM); 96% (active) in assay [6] (setting [7]); 96% (active) in assay [6] (setting [8]); 43.9% in assay [6] (at 50.0 µM).
On to `CCC[CH2][Sn]([CH2]CCC)([O]C(=O)c1cc(F)cc(F)c1)[O]C(=O)c1cc(F)cc(F)c1`, for which the growth inhibition in assay [1] (setting [7]) was 54%; in assay [1] (setting [8]) it was 54%; in assay [1] (at 50.0 µM), 22.4%; in assay [2] (setting [7]) it was 26%; in assay [2] (setting [8]), 26%; in assay [2] (at 50.0 µM) it was 52.4%. Further, the growth inhibition was 65% in assay [3] (setting [7]); 65% in assay [3] (setting [8]); 16.4% in assay [3] (at 50.0 µM); 18% in assay [4] (setting [7]); 18% in assay [4] (setting [8]); 36.2% in assay [4] (at 50.0 µM). Also, the growth inhibition in assay [5] (setting [7]) is 21%; in assay [5] (setting [8]), 21%; in assay [5] (at 50.0 µM), 67.7%; in assay [6] (setting [7]), 21%; in assay [6] (setting [8]), 21%; in assay [6] (at 50.0 µM), 68.1%.
